These sequences were tested against FZR1 (assay: pooled miR-30 sensor sort-seq; sequence = guide strand). Conditions: shRNA.

Row | Sequence | sensor-assay potency score (higher = more potent)
1 | TGTCCTGTCAGCGTGTTCCAGA | -0.846
2 | TCATTCTGGATGACGATCTGGC | 0.47
3 | AACATGGACAGCTTCTTCCCTG | -0.261
4 | TCTGTGGACCACTTGAGCCCGC | -0.976
5 | TTGCACACTTGGGAGCCCGTGT | -0.748
6 | TGAGAGGTCACAGAGCCGCGTC | -0.649
7 | TTCTGTGAGTAGCCGTGCGTGC | -1.08
8 | TTCTCATTCTCGTTAATCCTGT | -0.581
9 | TCTGGTTCTGTGAGTAGCCGTG | -0.152
10 | TGAGACTCCAGGATCCTCCAGG | -0.492
11 | TACACTGCAGTGGTTGTCCTGT | -0.434

These sequences were tested against GAA in the same assay as above. Conditions: shRNA.

Row | Sequence | sensor-assay potency score (higher = more potent)
12 | TTGTGGTTCCGCATGAAGGGGT | -0.144
13 | TAACACAGAGCAGCCCTCCAGG | -0.565
14 | TTCATGTCAATCCACATGCCGT | -0.999
15 | TTGGTGTCGGGGCTGTAGGTGA | -0.824
16 | TTCTCCAGCTTGTAGCTGGGGT | -0.57
17 | AATCTTATTAACACAGAGCAGC | -1.53
18 | TTAAACTGCAGGATTTCTGGCA | 0.151
19 | TTTGCAGGGATGTAGCAACAGC | -1.16
20 | TGAACGTGAAGTCCCTCCGGGA | -0.701
21 | TAGTCCAGGTCGTTCCACTGGA | -0.244
22 | TTGAACGTGAAGTCCCTCCGGG | 0.671
23 | TTGATCGTGAAGTGGAGGCGGT | -0.412
24 | TCCTCGGAGAACTCCACGCTGT | -1.76
25 | TTTGATCGTGAAGTGGAGGCGG | 0.187
26 | TTAAGATTTAGAATCTCCCAAG | -0.492
27 | TTCACGATCGTGTTATTCCTGG | -0.238
28 | TTGTGCAGGTTGTAGTGTGTGG | -0.0928
29 | TACAATCTTATTAACACAGAGC | -0.86
30 | TAGAGGTTCGCACCGGGCGTGG | -1.37
31 | TTTAGAATCTCCCAAGTCCTGT | 0.11
32 | TTAGCTGGATCTTTGATCGTGA | 0.689
33 | TAAACTGCAGGATTTCTGGCAC | -0.0629
34 | TACTGCTGCACCACGCTCTTGG | 0.362
35 | TTGTTGAACGTGAAGTCCCTCC | 0.0246

These sequences were tested against GAB3 in the same assay as above. Conditions: shRNA.

Row | Sequence | sensor-assay potency score (higher = more potent)
36 | TAGTACTCCAAGACATCGGGGT | 0.697
37 | TTTTCTATCTCCAATCTGGTGT | 0.0351
38 | TTTTGTGCTCTGGAGAGCCTGT | -0.572
39 | TTGAGATCTCTATTCACTGGGG | 0.467
40 | TTGACCAGCTATCACATCTGGT | -0.37

Reference: the OligoGym collection
